Source: PubChem BioAssay
Hits are enriched below; roughly 3.4% of the tested compounds scored in any of these assays.
GalR3 antagonist: antagonists of human GalR3; hit rate 0.44% among 360,000; AID 651719; inhibition, % at 3 µM; HEK293 GalR3-CNG cAMP membrane potential fluorescence; galR3 body fused to GalR1 C-terminus;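 active = inhibition above the screen-wide average plus 3 SD, cut at about 13% in these data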;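 also: forskolin and galanin both at EC90 stimulate the cells; cAMP rise reported by CNG channel membrane potential dye signal; 0% = forskolin plus galanin with DMSO and 100% = forskolin alone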
Target sequence (O60755 1-299 limits assumed): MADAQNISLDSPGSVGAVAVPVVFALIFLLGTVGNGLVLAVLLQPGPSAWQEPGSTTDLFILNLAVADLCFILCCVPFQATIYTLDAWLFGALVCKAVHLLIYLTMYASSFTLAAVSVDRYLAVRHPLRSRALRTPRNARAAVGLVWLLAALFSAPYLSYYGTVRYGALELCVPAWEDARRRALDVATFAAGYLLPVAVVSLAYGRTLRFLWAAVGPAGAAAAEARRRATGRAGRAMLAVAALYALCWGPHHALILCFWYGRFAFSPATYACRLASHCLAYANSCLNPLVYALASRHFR
SMARCA2 activ: increases SMARCA2 function in MMTV reporter cells; MG213 cells, MMTV-luciferase reporter, dexamethasone, overnight; activation, % at 9.1 µM; hit rate 1% among 370,000; AID 652017; in the data active = activation above about 7.8%;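 also: 0% = vehicle wells and 100% = reference activator wells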
Cardio protect: modulators protecting cardiomyocytes from myocardial damage; H9c2 cardiomyocytes, H2O2 injury protection, ATPLite, 2 h; protection from H2O2 cell death, % at 20 µM; hit rate 0.63% among 360,000;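 active = compounds giving at least 50% protection of heart cells from peroxide-induced death in the single-dose screen, raw or plate-pattern-corrected value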;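 also: 0% = DMSO wells with peroxide and 100% = DMSO wells without peroxide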
FXN GAA850 act: increases GAA850 frataxin promoter reporter activity. activation, % at 6 µM. HEK293 lucGAA850 FXN promoter luciferase reporter, 24 h; percent of 10 µM SAHA response. AID 540364. hit rate 0.56% among 360,000;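 active = activation above the average of all compounds screened plus 3 SD, cutoff fixed separately per campaign, cut at about 7.5% in these data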;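 also: 0% = DMSO wells and 100% = 10 µM SAHA wells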
NR2F2 inh: blocks human COUP-TFII nuclear receptor; P24468; HEK293T NGFI-A luciferase reporter, luminescence; inhibition, % at 8.6 µM; hit rate 0.7% among 370,000; AID 686940;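 active = inhibition above a per-plate cutoff, mean inhibition of test wells between control levels plus 3 SD, cut at about 38% in these data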;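 also: cells cotransfected with COUP-TFII expression vector driving the NGFI-A reporter; 0% = median of COUP-TF2 test wells and 100% = reporter-only cells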
Gli-Sufu antag: antagonists of Gli-Sufu signaling | hit rate 0.74% among 340,000 | Sufu-KO-LIGHT fibroblasts, Gli luciferase reporter luminescence | AID 588413 | inhibition, % at 5 µM;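 active = inhibition above about 55%, limit read from the data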;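 also: 0% = DMSO-treated cells and 100% = wells with medium but no cells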
Numbers without * were called inactive; · = not tested or not shown.

SMILES	GalR3 antagonist	SMARCA2 activ	Cardio protect	FXN GAA850 act	NR2F2 inh	Gli-Sufu antag
Cc1cccc(Cn2c(NCC(C)O)nc3c2c(=O)n(C)c(=O)n3C)c1 (stereo not drawn)	1	-1	3	0	15	3
COc1cccc(/C=N/NC(=O)COc2cccc3cccnc23)c1O	3	-5	47	0	15	-6
O=c1oc(-c2cccs2)nc2sc3c(c12)CCCC3	-2	-2	-14	-1	3	-11
COc1cc(-c2cc(NC=O)c3ncc(-c4ccc(C(C)=O)cc4)n3c2)cc(OC)c1OC	-6	4	81*	-2	-18	·
COC(=O)c1[nH]c2cc(OC)ccc2c1NC(=O)CN1CCC(C(N)=O)CC1	-4	-1	10	-1	-6	8
c1coc(-c2nnc3sc(Cc4cccs4)nn23)c1	-3	-3	65*	2	-16	-3
Clc1ccc(CSc2nnc(Cn3cnc4ccccc43)o2)cc1	33*	-5	-22	-3	63*	34
CC(C)c1c(C(=O)N/N=C/c2ccc3c(c2)OCO3)nnn1-c1nonc1N	-4	-3	-6	1	1	-9
C=CCN1[C@@H](C)COc2cccc(N3CCCC3)c2S1(=O)=O	·	0	·	·	7	·
CCCC/C=C1/[C@@H](c2ccc(Cl)cc2)N(Cc2ccc3c(c2)OCO3)C2=N[C@@H](c3ccccc3)CC(=O)N21	·	-4	·	·	3	·
COc1ccc(NC(=O)C(CCCCNC(=O)OC(C)(C)C)NC2(C(=O)NCCc3c[nH]c4ccccc34)CCCCC2)cc1 (stereo not drawn)	·	·	·	·	6	·
Cc1nn(C)c(C)c1N1C(=O)c2cccc3c(N)ccc(c23)C1=O	12	-2	-2	4	15	-3
Brc1ccc(-c2ccc(/C=N/Nc3nc(N4CCOCC4)nc(N4CCOCC4)n3)o2)cc1	-4	0	95*	-3	6	35
C/C(=N\NC(=O)c1ccccc1-n1cccc1)c1ccccn1	2	-3	69*	3	0	·
Oc1ccc(Nc2nc(-c3cccnc3)cs2)cc1	·	·	-9	9.0*	·	1
Cc1ccc(-c2n[nH]c(=O)c3ccccc23)cc1S(N)(=O)=O	-3	-3	57*	0	2	-12
O=C(CSc1nnc(-c2cccs2)n1Cc1ccco1)Nc1ccc(OCc2ccccc2)cc1	·	-2	·	·	1	·
COc1cc(C(=O)Nc2nc(-c3cccs3)cs2)cc(OC)c1OC	-9	-4	81*	-3	8	15
Cc1ccn(CC(=O)N/N=C/c2cc([N+](=O)[O-])ccc2O)n1	2	-3	67*	-1	5	3
CCOC(=O)N1CCC(n2c(SCC(=O)N3CCC(C)CC3)nc3ccccc3c2=O)CC1	-4	-4	67*	-6	27	-5
Oc1ccc(/C=N/N=C(c2ccccc2)c2ccccc2)c(O)c1O	0	-4	85*	2	4	6
COc1ccc(NC(=O)CN(C)C(=O)Cc2n[nH]c(=O)c3ccccc23)cc1	-4	-2	61*	1	-5	-4
COc1ccc(C2SCCN2C(=S)Nc2cccc(Cl)c2)cc1 (stereo not drawn)	-10	-2	-11	1	6	0
Cc1ccc(S(=O)(=O)NCC(=O)Nc2cccnc2)cc1C	-4	-2	2	0	-2	2
CNc1nc(-c2ccccn2)nnc1-c1ccccc1	0	-3	52*	0	4	24
SMILES	GalR3 antagonist	SMARCA2 activ	Cardio protect	FXN GAA850 act	NR2F2 inh	Gli-Sufu antag
COc1cccc(/C=N/NC(=O)CSc2ccccc2C)c1O	-1	-4	53*	0	9	5
CSc1nc(N)c(C(=O)Nc2ccc([N+](=O)[O-])cc2)s1	-5	0	-4	0	-30	0
O=C(/C=C/c1ccccc1Cl)c1ccccc(=O)c1O	-11	-1	70*	7	9	12
Cc1[nH]c2ccccc2c1C1=CC(=O)C=CC1=O	-2	-1	-28	2	1	1
O=C(CSc1ccc2ccccc2n1)N/N=C/c1ccccc1O	-8	-2	55*	3	14	3
O=C(NNC(=O)C(c1ccccc1)c1ccccc1)c1ccccn1	-4	0	51*	-2	-1	24
ClC1=C(Cl)C(Cl)=C(Cl)C1=C/C=C/c1ccccc1	-2	-5	-10	0	8	79*
CCCn1c(NC(=O)c2ccccc2)nc(Cc2ccccc2)c1-c1ccc(OC)cc1	·	-3	·	·	24	·
COc1ccc2[nH]c(=O)c(CN(CC3CCCO3)S(=O)(=O)c3ccccc3)cc2c1 (stereo not drawn)	-4	1	31	1	6	-13
CCOc1ccc(NC(=S)N2CCc3cc(OC)c(OC)cc3C2COc2ccc3c(C)cc(=O)oc3c2)cc1 (stereo not drawn)	-5	1	-4	1	-5	-5
O=C(N/N=C/c1cc(Br)cc(Br)c1O)c1cccc(N2CCCC2=O)c1	4	-3	52*	-2	28	22
CCN(CCO)c1ncnc2c1sc1nc(C(C)C)c3c(c12)CC(C)(C)OC3	0	-1	60*	3	18	-13
O=S1(=O)C[C@H](N2CCCC2)[C@@H](COCc2ccccc2)N1	1	-5	1	·	-13	·
CCOC(=O)C1=C(CC)Nc2ccccc2N=C1NC(=O)c1oc2ccccc2c1C	-3	-1	32	-8	4	3
CCCn1nc(NC(=O)c2cccs2)c2cc3ccccc3nc21	-3	0	8	0	5	-2
O=C(COC(=O)CCc1nc2ccccc2c(=O)[nH]1)NC(c1ccccc1)c1ccccc1	-5	-3	59*	-2	20	-1
COc1ccc(CCNC(=O)c2ccncc2)cc1OC	2	0	-4	1	-22	4
CC(C)Cc1cc(C(=O)Nc2cccnc2)no1	·	7.9*	-18	3	-44	-4
COc1ccccc1NC(=O)c1cc2c(=O)n(C)c3ccccc3c2n1C	-3	-3	30	-3	-6	0
CCOc1cc(Br)c(Br)c(C=Nc2ccc(NC(C)=O)cc2)c1O	-2	0	94*	-1	-7	-4
O=C(N/N=C/c1ccncc1)c1ccc(COc2cccc3cccnc23)cc1	-1	0	64*	1	-2	9
O=C1c2cnc3ncnn3c2CC2c3ccccc3CCN12 (stereo not drawn)	-5	-4	7	-1	-11	4
CC(C)C[C@@H](CN1CCC[C@H]1CN1C(=O)C(=O)NC[C@@H]1Cc1ccc(O)cc1)N1C[C@H](Cc2ccccc2)N(CC2CCCCCC2)C(=O)C1=O	-5	-3	·	·	14	·
COc1cccc(-c2cnc3c(NC=O)cc(-c4cccc(NC(C)=O)c4)cn23)c1	-8	2	64*	-1	-18	·
